Experimental findings from PubChem BioAssay (EPA / NIEHS) are described below.

SMILES strings stand for the structures. Results filed as inconclusive are left out. Calls of active or inactive are those of the source. The calls were made as follows: active = hit-call score of the fitted dose curve at least 0.9, where 1 is the maximum; inconclusive = response in the unintended direction; inactive = score below 0.9.

human Thyroid Receptor alpha (THRa1), THRA (gene 7067), sequence (P10827 whole entry, looked up, the tested form may be a part): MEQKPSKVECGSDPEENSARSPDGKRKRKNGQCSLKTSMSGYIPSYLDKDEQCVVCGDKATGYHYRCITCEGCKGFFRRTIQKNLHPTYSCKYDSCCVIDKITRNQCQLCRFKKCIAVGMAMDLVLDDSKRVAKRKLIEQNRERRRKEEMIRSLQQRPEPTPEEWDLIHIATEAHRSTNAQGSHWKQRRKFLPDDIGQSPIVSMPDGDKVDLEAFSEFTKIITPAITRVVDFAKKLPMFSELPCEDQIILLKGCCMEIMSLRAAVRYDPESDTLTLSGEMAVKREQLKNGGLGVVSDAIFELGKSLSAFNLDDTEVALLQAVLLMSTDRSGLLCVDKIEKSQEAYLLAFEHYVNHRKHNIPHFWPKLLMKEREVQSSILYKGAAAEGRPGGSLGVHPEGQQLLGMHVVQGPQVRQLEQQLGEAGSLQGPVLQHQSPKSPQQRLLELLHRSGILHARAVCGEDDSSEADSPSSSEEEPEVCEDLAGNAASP
Retinoic acid receptor RXR-alpha (Homo sapiens), sequence (P19793 whole entry, looked up, the tested form may be a part): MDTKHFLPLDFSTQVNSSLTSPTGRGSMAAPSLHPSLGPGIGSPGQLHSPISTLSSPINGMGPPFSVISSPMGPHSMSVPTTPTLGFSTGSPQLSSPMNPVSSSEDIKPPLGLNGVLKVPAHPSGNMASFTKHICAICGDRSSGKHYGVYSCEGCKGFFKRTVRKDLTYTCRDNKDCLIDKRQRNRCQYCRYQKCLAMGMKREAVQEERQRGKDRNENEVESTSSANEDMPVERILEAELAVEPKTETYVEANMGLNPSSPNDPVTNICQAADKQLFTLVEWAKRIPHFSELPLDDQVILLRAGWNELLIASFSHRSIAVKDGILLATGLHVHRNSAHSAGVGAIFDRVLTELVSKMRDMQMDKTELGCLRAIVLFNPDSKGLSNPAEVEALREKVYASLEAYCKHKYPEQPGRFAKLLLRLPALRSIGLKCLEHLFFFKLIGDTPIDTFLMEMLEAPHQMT
human Retinoid X Receptor beta (RXRb), RXRB (gene 6257), sequence (P28702 whole entry, looked up, the tested form may be a part): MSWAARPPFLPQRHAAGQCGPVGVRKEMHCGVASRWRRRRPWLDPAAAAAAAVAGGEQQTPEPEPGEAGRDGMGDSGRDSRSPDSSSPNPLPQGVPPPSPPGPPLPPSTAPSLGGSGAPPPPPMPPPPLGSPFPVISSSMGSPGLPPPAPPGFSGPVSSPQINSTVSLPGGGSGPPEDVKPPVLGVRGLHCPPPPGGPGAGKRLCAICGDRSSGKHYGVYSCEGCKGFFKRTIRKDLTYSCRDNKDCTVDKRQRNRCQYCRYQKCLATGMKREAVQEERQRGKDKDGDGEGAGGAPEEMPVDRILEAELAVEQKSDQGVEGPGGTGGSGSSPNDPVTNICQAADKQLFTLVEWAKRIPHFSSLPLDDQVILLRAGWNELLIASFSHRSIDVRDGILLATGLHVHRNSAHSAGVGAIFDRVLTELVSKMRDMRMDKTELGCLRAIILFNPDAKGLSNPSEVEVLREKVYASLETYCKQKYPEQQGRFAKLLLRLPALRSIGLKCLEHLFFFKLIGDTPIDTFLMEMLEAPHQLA

The target in one assay is Retinoic acid receptor RXR-alpha (Homo sapiens) (UniProt P19793). The assay is described as follows: ATG_RXRa_TRANS: Attagene TRANS-FACTORIAL HepG2 Assay for human Retinoid X Receptor alpha (RXRa) (AID 2283012). An outline of the steps:
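HepG2 cells transiently transfected with multiplexed GAL4-UAS reporter units and chimeric NR-GAL4 fusions, dosed 24 h. Reporter mRNA measured by RT-PCR, FAM labelling, HpaI digestion and capillary electrophoresis; gain-of-signal fitted relative to DMSO baseline.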
As to `CCCCCCCCc1ccc(S(=O)(=O)O)cc1`, the compound was called inactive.
Still for that read-out and setting: as for `CCOC(=O)CN`, the entry is “inactive”.
Still for that read-out and setting: as for `CC1(C)O[C@@H]2C[C@H]3[C@@H]4CCC5=CC(=O)C=C[C@]5(C)[C@@]4(F)[C@@H](O)C[C@]3(C)[C@]2(C(=O)CO)O1`, the entry is “inactive”.
Take `CCCCCCCCCCCC(=O)OC[C@@H](O)[C@H]1OC[C@H](O)[C@H]1O`: the outcome was inactive.
Same read-out and setting: as for `N[C@@H](Cc1cc(I)c(Oc2cc(I)c(O)c(I)c2)c(I)c1)C(=O)O`, the entry is “inactive”; as for `c1ccc(CN(Cc2ccccc2)Cc2ccccc2)cc1`, “inactive”; as for `CC1=CC[C@@]23C[C@@H]1C(C)(C)[C@@H]2CC[C@H]3C`, “inactive”.
Consider `NCc1ccco1`, for which the compound was classed as inactive.
`CCCCCCOC(=O)CCC`: the result was inactive.
The same measure, in the same setting: in the case of `CC(C)C(OC(=O)c1ccccc1)C(C)(C)COC(=O)c1ccccc1` (centres undefined) it was “inactive”; in that of `Cc1ccc(-c2ccccc2)cc1`, “inactive”; in that of `ClC(c1ccccc1)(c1ccccc1)c1ccccc1`, “inactive”.

A further assay addresses human Retinoid X Receptor beta (RXRb), RXRB (gene 6257) (UniProt P28702). The assay is described as follows: ATG_RXRb_TRANS: Attagene TRANS-FACTORIAL HepG2 Assay for human Retinoid X Receptor beta (RXRb) (AID 2283013). An outline of the steps:
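HepG2 cells transiently transfected with multiplexed reporter units driven by GAL4-UAS and exogenous chimeric NR-Gal4 proteins; treated 24 h. Reporter mRNA measured by RT-PCR, 6-FAM labelling and capillary electrophoresis; gain-of-signal fitted versus DMSO baseline.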
The term AC50 denotes the concentration at which the activity in the assay is half-maximal. For `O=C1CCCC=CCCCCCCCCCC1`, the AC50 was 12.1 µM (active).
Take `C=CC(=O)OCCC#N`: the result was inactive.
The same measure, in the same setting: in the case of `CC(C)(C)c1ccc(C(=O)O)cc1` it was “inactive”; in that of `O=C(Nc1ccc([N+](=O)[O-])cc1)Nc1ccc([N+](=O)[O-])cc1` (tested in a mixture with another compound), “inactive”; in that of `CC=Cc1ccc(OC)c(OC)c1`, “inactive”.
With `N#Cc1ccc(CC(=O)c2cccc(C(F)(F)F)c2)cc1`, the AC50 was 5.99 µM (active).
Regarding `CC(C)CCOC(=O)c1ccccc1`, the outcome was inactive.
Same read-out and setting: as for `CCCCCCCCSCCO`, the entry is “inactive”; as for `COC(C)(C)CC(C)=O`, “inactive”.
As for `O=C(CS)OCCOC(=O)CS`, the outcome was inactive.
On the same count and under the same terms, in the case of `CC(C)NCC(O)COc1ccc(CC(N)=O)cc1` (centres undefined) it was “inactive”; in that of `C=CCCCCCCCCCC`, “inactive”.
Turning to `CCCSc1ccc2nc(NC(=O)OC)[nH]c2c1`, the result was inactive.
The same measure, in the same setting: in the case of `CC1(C)C(=O)N(Cl)C(=O)N1Br` it was “inactive”.
Regarding `CCc1cc(C(C)(C)C)c(O)c(C(C)(C)C)c1`, the AC50 is 0.325 µM (active).
`Cc1ccc2c(c1)C(=O)OC2=O`: the outcome was inactive.
Take `CC(=O)O[C@H]1C[C@@H]2CC[C@@]1(C)C2(C)C`: the compound was called inactive.
Still for that read-out and setting: as for `C=C(CC(=O)O)C(=O)O`, the entry is “inactive”; as for `CC(C)=CCCC(C)CC(=O)O` (centres undefined), “inactive”.
On the same count and under the same terms, as for `CC(=O)OCCCc1ccccc1`, the entry is “inactive”.
Turning to `COc1ccc(N)c([N+](=O)[O-])c1`, the call was inactive.
Same read-out and setting: as for `CCCCCCCC(=O)OCCCCCC`, the entry is “inactive”.
On to `CCCOC(=O)c1c(Cl)c(Cl)c(Cl)c(Cl)c1C(=O)OCCC`, for which the AC50 was 10.6 µM (active).
In the case of `Cc1ncc([N+](=O)[O-])n1CCO`, the result was inactive.
`CCCCCCCCc1ccc(S(=O)(=O)O)cc1`: the compound was classed as inactive.
On to `CCOC(=O)CN`, for which the compound was classed as inactive.
Take `CC1(C)O[C@@H]2C[C@H]3[C@@H]4CCC5=CC(=O)C=C[C@]5(C)[C@@]4(F)[C@@H](O)C[C@]3(C)[C@]2(C(=O)CO)O1`: the compound was called inactive.
Same read-out and setting: in the case of `CCCCCCCCCCCC(=O)OC[C@@H](O)[C@H]1OC[C@H](O)[C@H]1O` it was “inactive”.
Regarding `N[C@@H](Cc1cc(I)c(Oc2cc(I)c(O)c(I)c2)c(I)c1)C(=O)O`, the concentration at half-maximal activity (AC50) is 69 µM (active).
`c1ccc(CN(Cc2ccccc2)Cc2ccccc2)cc1`: the AC50 was 13.1 µM (active).
For the compound `CC1=CC[C@@]23C[C@@H]1C(C)(C)[C@@H]2CC[C@H]3C`, the AC50 is 58.9 µM (active).
Turning to `NCc1ccco1`, the call was inactive.
The same measure, in the same setting: as for `CCCCCCOC(=O)CCC`, the entry is “inactive”.
In the case of `CC(C)C(OC(=O)c1ccccc1)C(C)(C)COC(=O)c1ccccc1` (centres undefined), the AC50 was 25.4 µM (active).
As to `Cc1ccc(-c2ccccc2)cc1`, the compound was called inactive.
On to `ClC(c1ccccc1)(c1ccccc1)c1ccccc1`, for which the result was inactive.

The target of the next assay is human Thyroid Receptor alpha (THRa1), THRA (gene 7067) (UniProt P10827). Description: ATG_THRa1_TRANS: Attagene TRANS-FACTORIAL HepG2 Assay for human Thyroid Receptor alpha (THRa1) (AID 2283014). An outline of the steps:
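HepG2 cells transiently transfected with multiplexed GAL4-UAS reporter units for exogenous chimeric THRa1-Gal4; reporter mRNA measured 24 h after dosing by RT-PCR, 6-FAM labelling, HpaI digestion and capillary electrophoresis. Gain-of-signal fitted versus DMSO baseline.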
Consider `C=CC(=O)OCCC#N`, for which the call was inactive.
Same read-out and setting: in the case of `CC=Cc1ccc(OC)c(OC)c1` it was “inactive”.
Turning to `N#Cc1ccc(CC(=O)c2cccc(C(F)(F)F)c2)cc1`, the AC50 was 42 µM (active).
Consider `CC(C)CCOC(=O)c1ccccc1`, for which the compound was called inactive.
As for `COC(C)(C)CC(C)=O`, the compound was called inactive.
On the same count and under the same terms, as for `C=CCCCCCCCCCC`, the entry is “inactive”.
Still for that read-out and setting: as for `CC1(C)C(=O)N(Cl)C(=O)N1Br`, the entry is “inactive”; as for `COc1ccc(N)c([N+](=O)[O-])c1`, “inactive”.
Regarding `CCCOC(=O)c1c(Cl)c(Cl)c(Cl)c(Cl)c1C(=O)OCCC`, the compound was called inactive.
`CC1(C)O[C@@H]2C[C@H]3[C@@H]4CCC5=CC(=O)C=C[C@]5(C)[C@@]4(F)[C@@H](O)C[C@]3(C)[C@]2(C(=O)CO)O1`: the result was inactive.
Turning to `CC(C)C(OC(=O)c1ccccc1)C(C)(C)COC(=O)c1ccccc1` (centres undefined), the call was inactive.
